Results reported in ChEMBL document CHEMBL1961873, “Compounds: GSK PKIS; Assays: Nanosyn kinase panel” (2012).

Tests used:
[1] = biological target: Sphingosine kinase 1 (Homo sapiens) (UniProt Q9NYA1); conditions: at 1 µM;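 further: mean SPHK1 inhibition value reported from the GSK PKIS kinase panel screen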
[2] = biological target: T1, Sphingosine kinase 2 (Homo sapiens) (UniProt Q9NRA0); conditions: at 0.1 µM
T1 sequence (whole entry): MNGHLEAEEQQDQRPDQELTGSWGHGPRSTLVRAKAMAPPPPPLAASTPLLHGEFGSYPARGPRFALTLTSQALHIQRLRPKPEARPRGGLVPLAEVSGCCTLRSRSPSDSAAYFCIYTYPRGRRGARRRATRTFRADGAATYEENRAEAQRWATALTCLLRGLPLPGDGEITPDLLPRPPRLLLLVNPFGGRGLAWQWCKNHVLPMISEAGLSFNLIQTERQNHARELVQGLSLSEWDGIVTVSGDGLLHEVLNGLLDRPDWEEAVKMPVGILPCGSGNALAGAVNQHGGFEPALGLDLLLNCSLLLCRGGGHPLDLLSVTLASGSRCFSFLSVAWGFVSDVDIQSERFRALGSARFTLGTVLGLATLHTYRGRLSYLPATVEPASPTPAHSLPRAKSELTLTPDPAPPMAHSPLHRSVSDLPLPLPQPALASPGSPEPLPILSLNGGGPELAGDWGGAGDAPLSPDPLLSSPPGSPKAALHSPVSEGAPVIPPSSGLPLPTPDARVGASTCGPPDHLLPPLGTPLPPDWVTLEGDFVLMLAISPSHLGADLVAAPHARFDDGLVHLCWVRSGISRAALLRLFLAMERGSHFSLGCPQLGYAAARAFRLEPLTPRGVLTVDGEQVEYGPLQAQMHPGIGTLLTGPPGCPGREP

[3] = biological target: T1, Sphingosine kinase 2 (Homo sapiens); conditions: at 1 µM
[4] = biological target: Casein kinase II subunit alpha (Homo sapiens) (UniProt P68400); conditions: at 0.1 µM
[5] = biological target: Casein kinase II subunit alpha (Homo sapiens) (UniProt P68400); conditions: at 1 µM
[6] = biological target: T2, Inhibitor of nuclear factor kappa-B kinase subunit alpha (Homo sapiens) (UniProt O15111); conditions: at 0.1 µM
T2 sequence (whole entry): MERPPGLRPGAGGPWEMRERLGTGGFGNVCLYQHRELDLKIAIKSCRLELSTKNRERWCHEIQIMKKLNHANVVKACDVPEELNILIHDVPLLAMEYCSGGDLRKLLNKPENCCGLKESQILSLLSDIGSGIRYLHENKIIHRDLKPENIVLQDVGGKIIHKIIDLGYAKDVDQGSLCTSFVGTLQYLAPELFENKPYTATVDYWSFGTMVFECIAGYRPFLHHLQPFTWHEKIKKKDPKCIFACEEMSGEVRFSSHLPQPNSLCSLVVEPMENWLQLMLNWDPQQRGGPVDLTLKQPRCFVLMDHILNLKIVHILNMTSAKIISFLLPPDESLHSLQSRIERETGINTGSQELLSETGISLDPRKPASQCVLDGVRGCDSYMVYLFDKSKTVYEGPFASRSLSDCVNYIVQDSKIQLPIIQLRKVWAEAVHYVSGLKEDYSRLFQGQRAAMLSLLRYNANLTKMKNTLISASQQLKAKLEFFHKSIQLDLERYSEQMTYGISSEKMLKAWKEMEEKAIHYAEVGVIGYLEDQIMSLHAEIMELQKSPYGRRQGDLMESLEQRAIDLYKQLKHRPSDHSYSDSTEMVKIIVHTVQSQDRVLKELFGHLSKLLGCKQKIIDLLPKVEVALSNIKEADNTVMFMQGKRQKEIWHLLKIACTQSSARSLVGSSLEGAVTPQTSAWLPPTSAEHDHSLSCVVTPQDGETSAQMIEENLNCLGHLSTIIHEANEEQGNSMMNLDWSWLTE

[7] = biological target: T2, Inhibitor of nuclear factor kappa-B kinase subunit alpha (Homo sapiens); conditions: at 1 µM
[8] = biological target: T3, Inhibitor of nuclear factor kappa-B kinase subunit beta (Homo sapiens) (UniProt O14920); conditions: at 0.1 µM
T3 sequence (whole entry): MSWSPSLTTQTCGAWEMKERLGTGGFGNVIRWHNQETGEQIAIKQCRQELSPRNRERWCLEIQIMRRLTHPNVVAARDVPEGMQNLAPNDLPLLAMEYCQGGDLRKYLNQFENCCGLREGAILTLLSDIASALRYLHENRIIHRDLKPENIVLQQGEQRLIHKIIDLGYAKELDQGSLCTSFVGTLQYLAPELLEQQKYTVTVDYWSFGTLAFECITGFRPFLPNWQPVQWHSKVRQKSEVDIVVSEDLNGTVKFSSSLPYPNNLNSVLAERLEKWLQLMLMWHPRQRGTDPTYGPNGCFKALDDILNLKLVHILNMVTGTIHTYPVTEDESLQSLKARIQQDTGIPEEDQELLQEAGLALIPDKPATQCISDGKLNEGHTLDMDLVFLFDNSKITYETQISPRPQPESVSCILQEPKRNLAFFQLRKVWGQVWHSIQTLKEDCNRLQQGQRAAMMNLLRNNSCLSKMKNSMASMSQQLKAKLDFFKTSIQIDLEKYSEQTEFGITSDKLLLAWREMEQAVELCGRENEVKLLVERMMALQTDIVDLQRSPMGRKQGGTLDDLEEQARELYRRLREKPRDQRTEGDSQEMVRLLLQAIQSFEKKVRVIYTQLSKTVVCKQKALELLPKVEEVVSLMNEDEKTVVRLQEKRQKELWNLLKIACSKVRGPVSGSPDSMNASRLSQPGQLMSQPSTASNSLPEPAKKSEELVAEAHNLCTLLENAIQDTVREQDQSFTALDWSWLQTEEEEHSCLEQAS

[9] = biological target: T3, Inhibitor of nuclear factor kappa-B kinase subunit beta (Homo sapiens); conditions: at 1 µM
[10] = biological target: T4, Inhibitor of nuclear factor kappa-B kinase subunit epsilon (Homo sapiens) (UniProt Q14164); conditions: at 0.1 µM
T4 sequence (whole entry): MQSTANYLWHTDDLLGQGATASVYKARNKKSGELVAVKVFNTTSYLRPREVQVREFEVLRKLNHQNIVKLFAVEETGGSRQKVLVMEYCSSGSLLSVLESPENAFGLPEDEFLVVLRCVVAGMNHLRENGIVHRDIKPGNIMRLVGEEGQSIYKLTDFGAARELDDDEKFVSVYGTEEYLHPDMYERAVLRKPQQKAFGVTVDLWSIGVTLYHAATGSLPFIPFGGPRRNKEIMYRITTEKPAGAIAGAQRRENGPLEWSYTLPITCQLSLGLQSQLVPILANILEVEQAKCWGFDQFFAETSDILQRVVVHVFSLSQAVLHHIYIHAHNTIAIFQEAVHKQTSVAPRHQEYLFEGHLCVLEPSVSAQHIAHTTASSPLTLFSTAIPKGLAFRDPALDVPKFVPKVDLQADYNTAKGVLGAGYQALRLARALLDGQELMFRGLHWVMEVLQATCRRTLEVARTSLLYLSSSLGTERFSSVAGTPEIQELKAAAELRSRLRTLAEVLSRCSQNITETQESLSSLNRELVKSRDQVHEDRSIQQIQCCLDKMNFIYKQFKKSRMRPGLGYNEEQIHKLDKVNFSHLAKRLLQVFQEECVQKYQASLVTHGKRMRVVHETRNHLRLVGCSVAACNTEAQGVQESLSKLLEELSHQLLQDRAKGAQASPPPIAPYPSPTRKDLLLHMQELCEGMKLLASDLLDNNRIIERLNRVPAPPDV

[11] = biological target: T4, Inhibitor of nuclear factor kappa-B kinase subunit epsilon (Homo sapiens); conditions: at 1 µM
[12] = biological target: T5, Serine/threonine-protein kinase Nek1 (Homo sapiens) (UniProt Q96PY6); conditions: at 0.1 µM
T5 sequence (whole entry): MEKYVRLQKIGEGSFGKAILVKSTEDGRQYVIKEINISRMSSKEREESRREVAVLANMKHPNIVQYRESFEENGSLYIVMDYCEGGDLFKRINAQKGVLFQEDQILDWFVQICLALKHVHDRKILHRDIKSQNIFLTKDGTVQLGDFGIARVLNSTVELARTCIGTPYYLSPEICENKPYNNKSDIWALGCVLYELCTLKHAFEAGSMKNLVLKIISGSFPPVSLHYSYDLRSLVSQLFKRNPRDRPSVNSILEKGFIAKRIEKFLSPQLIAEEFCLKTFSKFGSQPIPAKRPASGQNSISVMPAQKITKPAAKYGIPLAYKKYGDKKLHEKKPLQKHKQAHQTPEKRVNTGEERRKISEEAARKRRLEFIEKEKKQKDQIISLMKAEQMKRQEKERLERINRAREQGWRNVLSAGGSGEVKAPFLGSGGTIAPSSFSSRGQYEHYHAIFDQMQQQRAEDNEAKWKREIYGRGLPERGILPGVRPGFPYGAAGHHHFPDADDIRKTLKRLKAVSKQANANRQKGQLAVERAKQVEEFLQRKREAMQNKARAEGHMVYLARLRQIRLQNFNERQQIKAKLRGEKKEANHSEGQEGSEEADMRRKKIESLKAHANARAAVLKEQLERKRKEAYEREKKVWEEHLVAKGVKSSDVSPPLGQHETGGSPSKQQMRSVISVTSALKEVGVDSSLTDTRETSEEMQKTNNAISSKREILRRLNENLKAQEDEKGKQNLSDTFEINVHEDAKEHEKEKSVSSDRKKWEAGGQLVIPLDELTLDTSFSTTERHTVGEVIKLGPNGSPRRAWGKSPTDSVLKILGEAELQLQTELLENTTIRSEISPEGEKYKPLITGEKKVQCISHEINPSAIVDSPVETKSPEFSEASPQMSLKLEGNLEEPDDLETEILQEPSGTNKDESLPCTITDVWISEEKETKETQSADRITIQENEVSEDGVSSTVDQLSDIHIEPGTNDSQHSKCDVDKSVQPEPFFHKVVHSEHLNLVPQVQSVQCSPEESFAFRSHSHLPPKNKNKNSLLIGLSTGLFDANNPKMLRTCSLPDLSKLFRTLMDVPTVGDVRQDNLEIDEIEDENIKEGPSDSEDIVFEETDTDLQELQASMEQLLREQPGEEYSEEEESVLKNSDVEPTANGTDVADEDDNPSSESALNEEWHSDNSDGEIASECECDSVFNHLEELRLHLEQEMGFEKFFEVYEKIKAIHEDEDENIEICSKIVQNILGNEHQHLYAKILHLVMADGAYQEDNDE

[13] = biological target: T5, Serine/threonine-protein kinase Nek1 (Homo sapiens); conditions: at 1 µM
[14] = biological target: T6, Serine/threonine-protein kinase Nek2 (Homo sapiens) (UniProt P51955); conditions: at 0.1 µM
T6 sequence (whole entry): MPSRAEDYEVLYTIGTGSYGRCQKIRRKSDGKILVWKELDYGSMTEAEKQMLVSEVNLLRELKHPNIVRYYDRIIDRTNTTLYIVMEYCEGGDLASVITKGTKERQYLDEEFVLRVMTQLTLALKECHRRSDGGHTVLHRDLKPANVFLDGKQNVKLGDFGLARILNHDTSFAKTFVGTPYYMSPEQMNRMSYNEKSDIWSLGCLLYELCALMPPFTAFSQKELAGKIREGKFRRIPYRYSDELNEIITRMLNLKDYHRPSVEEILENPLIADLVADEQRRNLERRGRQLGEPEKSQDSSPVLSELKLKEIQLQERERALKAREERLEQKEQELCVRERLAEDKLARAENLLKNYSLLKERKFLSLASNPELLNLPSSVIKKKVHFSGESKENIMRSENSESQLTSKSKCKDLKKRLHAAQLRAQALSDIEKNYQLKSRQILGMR

[15] = biological target: T6, Serine/threonine-protein kinase Nek2 (Homo sapiens); conditions: at 1 µM
[16] = biological target: Serine/threonine-protein kinase Nek6 (Homo sapiens) (UniProt Q9HC98); conditions: at 0.1 µM
[17] = biological target: Serine/threonine-protein kinase Nek6 (Homo sapiens) (UniProt Q9HC98); conditions: at 1 µM
[18] = biological target: Serine/threonine-protein kinase Nek7 (Homo sapiens) (UniProt Q8TDX7); conditions: at 0.1 µM
[19] = biological target: Serine/threonine-protein kinase Nek7 (Homo sapiens) (UniProt Q8TDX7); conditions: at 1 µM
[20] = biological target: T7, Serine/threonine-protein kinase Nek9 (Homo sapiens) (UniProt Q8TD19); conditions: at 0.1 µM;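 further: reported value is the mean percent inhibition of NEK9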
T7 sequence (whole entry): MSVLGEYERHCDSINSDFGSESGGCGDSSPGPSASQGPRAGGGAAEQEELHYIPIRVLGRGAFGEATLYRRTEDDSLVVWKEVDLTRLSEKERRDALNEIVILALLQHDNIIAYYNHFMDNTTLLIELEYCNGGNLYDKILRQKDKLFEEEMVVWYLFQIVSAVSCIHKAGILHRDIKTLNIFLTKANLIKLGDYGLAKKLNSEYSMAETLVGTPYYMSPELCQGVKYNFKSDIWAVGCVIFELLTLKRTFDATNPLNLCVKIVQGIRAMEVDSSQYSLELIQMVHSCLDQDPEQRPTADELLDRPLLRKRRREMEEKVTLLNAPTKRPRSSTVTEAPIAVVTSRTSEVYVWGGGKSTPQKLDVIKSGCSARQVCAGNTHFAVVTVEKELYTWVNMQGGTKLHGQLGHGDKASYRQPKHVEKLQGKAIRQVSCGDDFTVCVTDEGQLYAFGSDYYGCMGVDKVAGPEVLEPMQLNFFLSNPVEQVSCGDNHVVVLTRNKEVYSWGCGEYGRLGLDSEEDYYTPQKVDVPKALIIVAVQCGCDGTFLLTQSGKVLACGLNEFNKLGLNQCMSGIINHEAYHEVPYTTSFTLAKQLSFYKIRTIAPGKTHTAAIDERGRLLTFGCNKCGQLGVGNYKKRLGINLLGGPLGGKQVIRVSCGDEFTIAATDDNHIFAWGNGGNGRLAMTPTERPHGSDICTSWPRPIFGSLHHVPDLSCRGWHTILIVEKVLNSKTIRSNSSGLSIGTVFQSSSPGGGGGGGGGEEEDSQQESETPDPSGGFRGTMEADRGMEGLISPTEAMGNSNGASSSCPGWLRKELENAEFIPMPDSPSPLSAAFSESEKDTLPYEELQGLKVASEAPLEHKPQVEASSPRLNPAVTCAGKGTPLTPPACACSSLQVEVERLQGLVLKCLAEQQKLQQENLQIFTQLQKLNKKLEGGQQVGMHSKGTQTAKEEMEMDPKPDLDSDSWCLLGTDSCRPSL

Chain of Serine/threonine-protein kinase Nek7 (Homo sapiens) (Q8TDX7 whole entry, looked up): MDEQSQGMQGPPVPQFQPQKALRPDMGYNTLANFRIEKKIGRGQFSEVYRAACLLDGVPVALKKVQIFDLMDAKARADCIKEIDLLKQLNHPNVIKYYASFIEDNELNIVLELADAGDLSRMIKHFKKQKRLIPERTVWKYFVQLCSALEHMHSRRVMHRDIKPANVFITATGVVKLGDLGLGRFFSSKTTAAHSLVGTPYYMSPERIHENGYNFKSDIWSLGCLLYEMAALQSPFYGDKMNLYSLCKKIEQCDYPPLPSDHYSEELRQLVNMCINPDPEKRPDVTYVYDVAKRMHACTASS
Chain of Serine/threonine-protein kinase Nek6 (Homo sapiens) (Q9HC98 whole entry): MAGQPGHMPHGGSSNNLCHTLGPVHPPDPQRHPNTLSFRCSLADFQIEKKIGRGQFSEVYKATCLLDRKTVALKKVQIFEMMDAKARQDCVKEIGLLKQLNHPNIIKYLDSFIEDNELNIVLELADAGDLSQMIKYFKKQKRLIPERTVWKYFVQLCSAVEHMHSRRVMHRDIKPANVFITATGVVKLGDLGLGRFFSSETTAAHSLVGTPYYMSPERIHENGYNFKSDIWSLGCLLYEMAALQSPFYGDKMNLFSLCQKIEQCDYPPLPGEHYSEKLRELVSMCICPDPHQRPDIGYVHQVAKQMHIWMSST
Chain of Casein kinase II subunit alpha (Homo sapiens) (P68400 whole entry, looked up): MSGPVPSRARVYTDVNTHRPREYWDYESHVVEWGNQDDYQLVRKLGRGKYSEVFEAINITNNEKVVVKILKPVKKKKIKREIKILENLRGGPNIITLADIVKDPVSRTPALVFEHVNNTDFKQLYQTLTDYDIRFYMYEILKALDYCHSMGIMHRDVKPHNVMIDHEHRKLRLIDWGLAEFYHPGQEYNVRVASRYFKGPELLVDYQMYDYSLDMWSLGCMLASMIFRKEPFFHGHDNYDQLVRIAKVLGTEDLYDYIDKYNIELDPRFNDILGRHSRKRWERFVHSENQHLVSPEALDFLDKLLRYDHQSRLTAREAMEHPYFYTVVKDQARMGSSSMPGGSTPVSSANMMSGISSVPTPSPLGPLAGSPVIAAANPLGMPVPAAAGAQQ
Chain of Sphingosine kinase 1 (Homo sapiens) (Q9NYA1 whole entry): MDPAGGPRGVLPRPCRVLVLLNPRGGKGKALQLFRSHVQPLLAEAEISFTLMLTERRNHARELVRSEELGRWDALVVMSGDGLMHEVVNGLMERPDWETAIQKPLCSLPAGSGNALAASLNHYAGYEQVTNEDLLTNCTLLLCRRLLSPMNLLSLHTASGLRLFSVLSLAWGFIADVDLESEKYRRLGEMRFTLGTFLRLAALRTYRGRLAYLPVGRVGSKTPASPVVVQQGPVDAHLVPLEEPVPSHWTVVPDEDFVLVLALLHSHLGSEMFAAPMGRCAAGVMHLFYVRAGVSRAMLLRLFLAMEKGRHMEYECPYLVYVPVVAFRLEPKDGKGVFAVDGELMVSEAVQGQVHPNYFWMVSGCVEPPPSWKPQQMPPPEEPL

Structure (SMILES)	inhibition [1] [%]	inhibition [2] [%]	inhibition [3] [%]	inhibition [4] [%]	inhibition [5] [%]	inhibition [6] [%]	inhibition [7] [%]	inhibition [8] [%]	inhibition [9] [%]	inhibition [10] [%]	inhibition [11] [%]	inhibition [12] [%]	inhibition [13] [%]	inhibition [14] [%]	inhibition [15] [%]	inhibition [16] [%]	inhibition [17] [%]	inhibition [18] [%]	inhibition [19] [%]	inhibition [20] [%]
Fc1cccc(COc2ccc(Nc3ncnc4sc(-c5cccs5)cc34)cc2Cl)c1	1.25	-2.31	1.14	-0.4	1.52	3.55	1.01	1.1	0.28	-0.11	3.74	2.04	2.57	2.88	1.85	-0.49	1.79	-0.09	5.03	1.95
O=C(Nc1n[nH]c2nc(-c3ccco3)c(Br)cc12)C1CC1	-1.04	0.57	0.07	-0.1	-1.87	-4.07	-2.15	1.61	2.38	3.19	3.64	2.9	1.85	4.03	3.85	3.21	0.56	4.18	3.03	1.02
